About 2,200 (92%) of roughly 2,400 compounds were called active. So high a share suggests a set chosen from earlier hits. The list shows a part of the results. Values without a mark were called inactive.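 The calls were made as follows: active = mean inhibition over triplicate runs exceeds the cutoff derived for the earlier primary screen (cut at about 25% in these data); inactive = the rest.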
biological target: Platelet-activating factor acetylhydrolase IB subunit alpha2 (Homo sapiens) (UniProt P68402); experiment: PAFAH1B2 inhibitors, confirmation, biochemical, fluorescence polarization, FP-rhodamine probe, triplicate (AID 493034); conditions: recombinant PAFAH1B2, FP-rhodamine probe fluorescence polarization; at 3.39 µM; stronger effect = higher value;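 also: 0% = enzyme with DMSO and 100% = wells lacking PAFAH1B2 protein; inhibitors lower polarization by leaving the probe unbound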
Sequence (P68402 whole entry, looked up): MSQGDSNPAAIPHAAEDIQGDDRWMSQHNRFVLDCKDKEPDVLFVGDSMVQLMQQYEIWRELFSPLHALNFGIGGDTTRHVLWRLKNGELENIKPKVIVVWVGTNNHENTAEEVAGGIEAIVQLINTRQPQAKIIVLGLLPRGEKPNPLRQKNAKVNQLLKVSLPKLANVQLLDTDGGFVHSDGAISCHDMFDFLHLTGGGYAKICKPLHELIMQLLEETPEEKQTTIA

Structure (SMILES)	inhibition
O=C(/C=C/c1ccccc1)CC(O)(c1ccccc1)C(F)(F)F (configuration not stated)	38.1% (active)
Cc1ccc(S(=O)(=O)N2[C@@H](c3ccc(Br)cc3)C(C(=O)O)=CC[C@H]2c2ccc3c(c2)OCO3)cc1	59.1% (active)
COC(=O)c1cc(NS(=O)(=O)c2ccc(N3CCCCCC3)c([N+](=O)[O-])c2)cc(C(=O)OC)c1	23.8%
O=S(=O)(c1ccc(Cl)cc1)N1CCCC(C(F)(F)F)C1 (configuration not stated)	22.5%
Clc1ccc(SCCCCn2ccnc2)cc1	62.5% (active)
CCN(c1ccccc1)S(=O)(=O)c1cc(C(=O)O)ccc1C	45.1% (active)
CC1(COS(N)(=O)=O)CCCCC1	16.8%
O/N=C/c1ccc2ccccc2c1	43.9% (active)
C[C@H]1CN([C@@H](C)CO)C(=O)c2cccc(NC(=O)Nc3ccc(C(F)(F)F)cc3)c2O[C@@H]1CN(C)C(=O)Nc1ccc(F)cc1	57% (active)
COc1ccc(/C=C2\SC(=O)N(CCCC(=O)Nc3cc(Cl)ccc3C(=O)O)C2=O)cc1	40.3% (active)
CCC(=O)Nn1cnc2c(c1=O)C1(CCCCC1)Cc1ccccc1-2	19.9%
CCOc1cc(/C=C(/C#N)c2ccc(F)cc2)ccc1OCc1ccc(C(=O)O)o1	4.35%
C=CC[C@H](CC(=O)N(CCO)Cc1ccccc1)C(=O)N[C@H](COC(=O)[C@@H](CC=C)Cc1ccc(F)cc1)Cc1ccccc1	58% (active)
CC(C)CCNC(=O)Cc1c(C(=O)O)[nH]c2ccc(Cl)cc12	43.9% (active)
COc1ccccc1N1CCN(S(=O)(=O)c2ccc(Cl)cc2)CC1	24.1%
O=C(O)c1ccc(CSCc2ccccc2Cl)o1	14.4%
O=C(COC(=O)C12CC3CC(CC(Br)(C3)C1)C2)NNC(=O)c1ccccc1	46.3% (active)
C=C1C(=O)[C@@]23[C@H](O)C[C@@H]4C(C)(C)CC[C@H](O)[C@@]4(C)[C@@H]2CC[C@@H]1[C@H]3O	84.8% (active)
CN(Cc1ccccc1)C(=O)CN1CCN(S(=O)(=O)c2ccc(Cl)c(Cl)c2)CC1	22.8%
O=c1[nH]c(NCCO)nc2c1C1(CCCC1)Cc1ccccc1-2	22.6%
CN(CCc1ccccn1)C(=S)NC(=O)c1ccco1	3.54%
S=c1[nH]nc(CSCCOc2ccc(Cl)cc2Cl)o1	23.3%

Structure (SMILES)	inhibition
O=c1[nH]c(CN2CCN(c3ccc([N+](=O)[O-])cc3)CC2)nc2ccsc12	31.1% (active)
O=S(=O)(Nc1ccc2cn[nH]c2c1)c1ccc(Cl)cc1	18.1%
O=C(CNS(=O)(=O)c1ccccc1)NCC(=O)OCc1ccc(Br)cc1	23.9%
O=c1[nH]c2c(s1)C(c1ccccc1)C1C3CCC(C3)C1S2 (configuration not stated)	36.8% (active)
Nc1nc(C2CCCCC2)cs1	55.7% (active)
O=C(NNC(=O)C1CCN(S(=O)(=O)c2ccc(Cl)cc2)CC1)c1ccccc1	24%
O=[N+]([O-])c1cc(-c2csc(NCCc3nc4cc(C(F)(F)F)ccc4n3CCCO)n2)ccc1Cl	14.9%
Cc1ccc(S(=O)(=O)N2[C@@H](c3ccc(Br)cc3)C(C(=O)O)=CC[C@H]2c2ccc(C(C)C)cc2)cc1	93.5% (active)
COc1ccc(S(=O)(=O)Nc2ccc3c(c2)C(=O)N([C@H](C)CO)C[C@H](C)[C@@H](CN(C)S(=O)(=O)c2ccccc2)O3)cc1	22.7%
CC(=O)NN1C(=O)/C(=C/c2ccc(C(C)C)cc2)SC1=S	28.4% (active)
CC(NC(=O)c1cc2cc(Br)ccc2oc1=N)c1ccccc1 (configuration not stated)	21.8%
O=C(CCN1C(=O)/C(=C/c2ccccc2)SC1=S)N[C@@H](CO)Cc1ccccc1	66.8% (active)
O=C(O)c1ccc(Cl)c(S(=O)(=O)N(Cc2ccccc2)c2ccc(F)cc2)c1	22.7%
O=C(CSc1ncn[nH]1)NCCc1ccc(Cl)cc1	18.2%
O=C(O)c1[nH]c2ccc(Br)cc2c1CCN1C(=O)c2cccc([N+](=O)[O-])c2C1=O	41.5% (active)
O=C(COC(=O)C12CC3CC(CC(Br)(C3)C1)C2)Nc1ccc2[nH]c(=O)[nH]c2c1	31.2% (active)
Nc1ccc(CSc2ccc(Cl)cc2)cc1	21.7%
CC1CCN(S(=O)(=O)c2ccc(NC(=O)CN3CCOCC3)cc2)CC1	20.2%
CCOC(=O)c1sc(NC(=O)CN(CC(C)C)CC(C)C)c(C(=O)OCC)c1C	6.46%
CCCn1cnc2cc(NCc3ccc(Br)cc3)ccc21	33.7% (active)
C[C@H]1CCC[C@]2(C)C[C@H]3OC(=O)C(CN4CCCCCC4)[C@H]3C=C12 (some centres not stated)	17.8%
OC(c1ccccc1)(c1ccc(F)cc1)C(c1ccccc1)N1CCOCC1 (configuration not stated)	21.9%

Structure (SMILES)	inhibition
CCc1cccc(Nc2cnn(C34C[C@@H]5C[C@@H](CC(CC(=O)O)(C5)C3)C4)c(=O)c2Cl)c1	20.4%
N#CC(=C1C=CC(=NO)C(Cl)=C1)c1ccc(Cl)cc1	29.9% (active)
NC(=O)c1c(NC(=O)CN2CCN(S(=O)(=O)c3ccccc3)CC2)sc2c1CCC2	1.51%
CCC(=O)Nc1cc(C)c(NC(=O)C23CC4CC(CC(C4)C2)C3)cn1	22.1%
Cn1c(=O)oc2cc(S(=O)(=O)NCCC(=O)NCCc3ccc(Cl)cc3)ccc21	19.6%
CCCCN(CC)C(=O)Cc1c(C(=O)O)[nH]c2ccc(Cl)cc12	41.1% (active)
Cn1c(=S)[nH]c2sc3c(c2c1=O)CCC(C(C)(C)C)C3 (configuration not stated)	41.1% (active)
Cc1ccc(-c2csc(NCCn3c(C)nc4cc(C(F)(F)F)ccc43)n2)cc1	23.5%
CC(C)(C)[C@H]1COC(=O)[C@@H](Cc2ccc(F)cc2)CC/C=C/C[C@@H](CC(=O)N[C@H](CO)Cc2ccccc2)C(=O)N1	26.6% (active)
CC(C)(C)[C@@H]1COC(=O)[C@H](Cc2ccc(F)cc2)C/C=C\C[C@@H](CC(=O)NCCO)C(=O)N1	17.5%
COc1cccc(/C=N/Nc2ccc(S(=O)(=O)Nc3ccccc3C(=O)O)cc2[N+](=O)[O-])c1O	20.4%
O=C1OC(c2ccccc2)=N/C1=C/c1cccc(OC(=O)c2cccs2)c1	15.5%
O=C(O)CC/C(=C\c1ccc(N2CCCC2)c([N+](=O)[O-])c1)c1nc2ccccc2s1	84.2% (active)
C/C(=N\O)C1/C(=N/O)CC2C1C2(C)C (configuration not stated)	31.7% (active)
Cc1ccc(S(=O)(=O)N2[C@@H](c3ccc(C(C)(C)C)cc3)C(C(=O)O)=CC[C@H]2c2cccc(Cl)c2)cc1	70.5% (active)
CCc1ccc([C@@H]2CC=C(C(=O)O)[C@H](c3ccc(C(C)(C)C)cc3)N2S(=O)(=O)c2ccc(C)cc2)cc1	97.5% (active)
Cc1nn(-c2ccccc2)c2c1CC(=O)Nc1ccccc1-2	23.1%
COc1ccc(S(=O)(=O)Nc2ccc3c(c2)C(=O)N([C@@H](C)CO)C[C@H](C)[C@H](CN(C)S(=O)(=O)c2ccc(F)cc2)O3)cc1	22.2%
O=C(O)c1cc(NC(=S)NC(=O)C(c2ccccc2)c2ccccc2)ccc1Cl	20.9%
Oc1ccc(C23CC4CC(CC(C4)C2)C3)cc1O	33.2% (active)
C[C@@H]1COC(=O)[C@H](Cc2ccc(F)cc2)C/C=C\C[C@@H](CC(=O)NCCO)C(=O)N1	22.3%
N#CC1(C#N)CC(C=O)=C(N)C1(C#N)CC(=O)C12CC3CC(CC(C3)C1)C2 (configuration not stated)	17.2%

Structure (SMILES)	inhibition
Cc1nn(-c2ccccc2)c(Cl)c1CN(C(=O)CCl)c1ccc(Cl)cc1	21.7%
CC12CC3CC(C)(C1)CC(C(=O)N1CCN(C(=O)c4ccco4)CC1)(C3)C2	16.1%
Cn1c(COc2ccc(Cl)cc2)nnc1SCc1ncc(-c2ccccc2)o1	22.4%
O=C1N[C@@H](Cc2ccccc2)COC(=O)[C@@H](Cc2ccc(F)cc2)C/C=C\C[C@@H]1CC(=O)N(CCO)Cc1ccccc1	37.2% (active)
O=C(NCc1ccc(Cl)cc1)C(=O)NCC1OCCN1S(=O)(=O)c1cc(F)ccc1F (configuration not stated)	20.3%
S=C(NCCc1ccc(Cl)cc1)NC1CC1	40.9% (active)
CC(Nc1ccc(Cl)cc1)c1cc(Cl)ccc1O (configuration not stated)	42.3% (active)
CC(C)c1ccc(-c2nc(N3CCOCC3)[nH]c(=O)c2C#N)cc1	23.2%
Cc1ccc(S(=O)(=O)Nc2ccccc2-c2ccccc2NS(=O)(=O)c2ccc(C)cc2)cc1	43.8% (active)
O=C(O)c1ccccc1C(=O)NCCc1c(C(=O)O)[nH]c2ccc(Cl)cc12	26% (active)
COC(=O)c1sc(-c2ccc(Cl)cc2)cc1NC(=O)COCC(=O)O	11.5%
Cc1nc(N)nc(N)c1/C=C/C(C)(C)c1ccc(Cl)cc1	66.2% (active)
Cc1cc(NC(=S)N(Cc2ccc(Br)cc2)Cc2ccc(C(=O)O)cc2)ccc1Cl	1.23%
O=C(O)CNC(=O)C12CC3CC(CC(Cl)(C3)C1)C2	22.2%
CS(=O)(=O)C1=NSC2=NC(=O)/C(=C\c3cccn3-c3ccc(Cl)cc3)C(=N)N21	55.9% (active)
O=C(NNC(=O)C12CC3CC(CC(Cl)(C3)C1)C2)c1csc(N2CCOCC2)n1	23%
Cc1c(C(=O)N2CCOCC2)cc(C(C)(C)C)n1-c1ccccc1	41% (active)
O=C(O)CCN1C(=O)C2C3CC(C2C1=O)C1C(c2ccccc2)c2sc(=O)[nH]c2SC31 (configuration not stated)	79.6% (active)
Cc1ccc(S(=O)(=O)N/N=C/c2cccn2-c2ccc(Cl)cc2)cc1	45% (active)
CC1(C)C(=O)N(c2ccccc2)C1c1ccccc1O (configuration not stated)	36.5% (active)
O=c1c2c(nc3cc(-c4ccc(Cl)cc4)[nH]n13)CCS2	11.7%
